# An excerpt weighted towards active compounds, which were near 4.9% of everything screened.
# Platelet DG rel – platelet dense granule release activity | human platelet-rich plasma, SFLLRN dense granule ATP release, luminescence | inhibition, %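 (compounds screened at 7.5 µM in platelet-rich plasma)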 | AID 1663 | 300,000 compounds, 0.22% hits;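 active = mean replicate score, as percent of positive control, at or above 50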
# HSF1 inh – HSF1 inhibition. NIH3T3-HGL HSE-luciferase, MG132-induced, luminescence 8 h; stronger effect = lower value. activity change, negative = inhibition, % at 7.5 µM (by protocol). 300,000 compounds, 0.77% hits. AID 2098;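 active = more than half of replicate wells show activity change below -50%, luminescence cut by over half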;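 also: luciferase reports HSF-1 transcriptional activity via heat shock element; 0% = median of DMSO wells and -100% = zero luminescence signal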
# HSP90 inh – inhibitors of HSP90 luciferase refolding in rabbit reticulocyte lysate; luciferase refolding luminescence, 3 h; inhibition, % at 5.6 µM; 290,000 compounds, 0.91% hits; AID 1789;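 active = inhibition above the screen-wide mean plus 3 SD, computed separately per campaign, cut at about 16% in these data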;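 also: 0% = DMSO wells and 100% = 60 µM geldanamycin wells; inhibitors lower the luminescence because luciferase stays unfolded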
# dFosB activator – enhances mouse delta FosB homodimer DNA binding; P13346; purified delta FosB, TAMRA-CDK5 oligo fluorescence polarization; percent of positive-control signal above neutral wells; activation, % at 25 µM; 340,000 compounds, 0.99% hits; AID 493131;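 active = mean activation above about 17%, with every replicate also reaching it, limit read from the data, passing the limit was not always enough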
# Target sequence (P13346 whole entry, looked up): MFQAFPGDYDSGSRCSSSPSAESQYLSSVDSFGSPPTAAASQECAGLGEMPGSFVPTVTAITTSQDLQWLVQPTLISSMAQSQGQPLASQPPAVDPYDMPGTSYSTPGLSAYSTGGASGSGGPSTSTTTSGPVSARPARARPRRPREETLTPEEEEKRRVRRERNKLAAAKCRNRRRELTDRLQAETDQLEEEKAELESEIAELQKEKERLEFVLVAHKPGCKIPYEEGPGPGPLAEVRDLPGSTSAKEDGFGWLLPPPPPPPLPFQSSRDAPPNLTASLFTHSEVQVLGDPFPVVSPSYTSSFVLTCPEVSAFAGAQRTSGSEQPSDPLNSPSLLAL
# MPTP inh – blocks calcium-induced mitochondrial swelling. 360,000 compounds, 1.4% hits. inhibition, % at 10 µM. AID 602449. isolated mouse mitochondria, Ca2+ swelling absorbance, 30 min;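 active = inhibition of 50% or more, scaled per plate between neutral and stimulator controls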;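 also: 0% = DMSO wells given calcium and 100% = 1 mM EGTA wells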
# HSF-1 act – increases HSF-1 driven luciferase reporter signal | NIH3T3-HGL HSF-1 luciferase reporter, MG132, 8 h; 100% = twice DMSO control signal | 300,000 compounds, 1.7% hits | AID 504408 | activation, % at 9 µM;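 active = mean replicate activation of at least 50% with a set share of replicates each reaching 50%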;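 also: 0% = median of the neutral control wells and 100% = twice that signal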
# Rh123 counter – Rhodamine 123 counter-screen of mitochondrial pore hits | shares compounds with MPTP inh | isolated mitochondria, membrane potential, Rhodamine 123 fluorescence | inhibition, % at 10 µM | 5,000 compounds, 78% hits | AID 624504; in the data active = inhibition above about 22%;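 also: 0% = DMSO vehicle and 100% = positive control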
# MPTP swell DR – dose response confirmation of mitochondrial permeability transition pore inhibitors | AID 651561 | 780 compounds, 58% hits | shares compounds with MPTP inh | IC50, µM | isolated mitochondria swelling, absorbance; in the data active = IC50 below about 20 µM
# MPTP counter DR – MPTP inhibitor counter-screen activity, dose response; shares compounds with MPTP inh; isolated mitochondria counterscreen, fluorescence read-out; IC50, µM; 780 compounds, 49% hits; AID 651564; in the data active = IC50 below about 80 µM
# The depositor's hits bear a star; i = inactive; / = no result shown; ! = not active in a repeat.
SMILES,Platelet DG rel,HSF1 inh,HSP90 inh,dFosB activator,MPTP inh,HSF-1 act,Rh123 counter,others
O=C(Nc1ccncc1)c1ccc(Cl)cc1,-2.0,-1.9,-5.4,-1.8,2.0,-4.9,/,
CCCCNc1c(-c2ccc(OC)c(SC3CCCCC3)c2)nc2ccc(C)cn12,/,/,/,-2.0,76.4*!,/,98.1*,
CCNc1nc(SC(C)C(=O)Nc2ccccc2)nc(N2CCOCC2)n1 (stereo unspecified),15.7,-1.1,2.6,1.1,-1.3,4.3,/,
CC(NC(=S)Nc1cccc(C(F)(F)F)c1)C(C)(C)C (stereo unspecified),-1.9,-1.5,-2.5,8.2,94.4*,47.5,94.8*,
COc1ccc2c(C)cc3n[nH]c(=S)n3c2c1,-1.4,-3.0,3.0,-13.2,0.7,12.4,/,
Cc1ccc(C)c(NC(=S)c2nc3ccccc3s2)c1,-4.6,23.3,-1.8,7.2,0.3,19.0,/,
Cc1ccc(S(=O)(=O)Nc2ccc3nc(C)sc3c2)cc1,-1.2,1.6,2.7,-10.1,67.7*,-18.7,105.2*,
Cc1ccc(C(=O)OCC(=O)NCC2COc3ccccc3O2)cc1 (stereo unspecified),/,/,/,-4.0,-0.7,/,/,
Clc1ccc(OCCCN2CCCCC2)c(Br)c1,-12.8,1.1,-1.2,4.4,78.4*,3.6,-3.3,MPTP swell DR=i;MPTP counter DR=>80
Cc1nc2sc(C(c3cccc(F)c3)N3CCN(C(=O)c4ccco4)CC3)c(O)n2n1 (stereo unspecified),-1.2,1.5,-0.7,-7.7,-2.1,6.7,/,
Cc1ccc(-c2nc(CSc3nc4ccccc4c(=O)n3C)cs2)cc1,5.0,-0.9,-1.3,-1.7,100.3*,12.2,45.2*,
Clc1cccc(CN2CCN(c3ncccn3)CC2)c1Cl,-10.0,-3.7,-5.3,-3.9,0.5,-12.2,/,
S=C(NCc1ccco1)Nc1ccc(Oc2ccc(Cl)cc2)cc1,2.1,15.1,4.8,-4.4,72.9*,34.5,89.8*,
CCN1C(=O)/C(=C/C=C2/CCCN2C)OC1=S,-7.0,-2.7,-3.1,-7.6,1.4,-19.2,/,
COc1ccc(Br)cc1CN(C)CC(O)COc1ccc(Br)cc1 (stereo unspecified),0.5,8.8,-0.1,-15.3,80.2*,16.9,-0.9,MPTP swell DR=18.3*;MPTP counter DR=41.7*
CCCn1nc(C(=O)NNC(=O)CSC(C)C(=O)Nc2cc(C)on2)c2ccccc2c1=O (stereo unspecified),6.5,-3.0,-5.0,0.7,0.1,-5.4,/,
O=C(NCCc1ccccc1F)C1CC(=O)N(c2ccc3c(c2)OCCO3)C1 (stereo unspecified),/,/,/,/,-1.2,/,/,
CCOC(=O)c1cc(NC(=O)COc2ccc([N+](=O)[O-])cc2)cc(C(=O)OCC)c1,-2.1,17.9,1.9,-6.9,50.3*,53.3*,56.1*,
CCCCCCOc1ccc(C(=O)O)cc1,-1.7,/,-4.1,-4.0,0.5,/,/,
O=S(=O)(c1ccc(N2CCCC2)cc1)C(F)(F)F,-12.3,3.1,-3.3,-3.2,90.7*,1.5,68.1*,
Cc1cc(OCC(=O)Nc2ccncc2)cc(C)c1Br,-0.1,0.5,2.9,-9.1,91.4*,2.5,96.8*,
CC(=O)c1c(C)[nH]c(C(=O)CSc2ccc(F)cc2)c1C,1.1,29.8,0.0,-2.7,90.4*,28.3,83.5*,
CCOc1ccc(NCc2nnc(SCC(=O)Nc3cc(C)on3)n2-c2ccccc2OC)cc1,-6.9,-36.0,4.9,1.5,1.8,-47.2,/,
Cc1cc(C)nc(NCc2ccc(Cl)cc2)n1,4.7,2.2,0.9,2.2,-1.1,22.0,/,
CC(C)=CCc1c(O)cc2oc3c(CC=C(C)C)c(O)c(O)c(CC=C(C)C)c3c(=O)c2c1O,-2.0,7.8,/,-7.6,92.3*,1.2,7.3,
SMILES,Platelet DG rel,HSF1 inh,HSP90 inh,dFosB activator,MPTP inh,HSF-1 act,Rh123 counter,others
CC(C)CSC1=NSC2=NC(=O)/C(=C\c3coc4ccccc4c3=O)C(=N)N12,3.2,9.2,-5.0,-16.3,89.3*,30.4,61.4*,
Cc1ccc(NC(=S)NC(NC(=O)c2ccccc2)C(Cl)(Cl)Cl)c(C)c1 (stereo unspecified),-5.6,3.3,7.3,-6.4,72.8*,17.7,80.9*,
CCCCC(CC)Cn1c(O)c(/C=C2\C=NN=C2c2ccccc2)sc1=S (stereo unspecified),18.4,-1.1,-4.4,-10.6,54.9*,-8.5,-2.5,MPTP swell DR=16.5*;MPTP counter DR=>80
COCCNC(=O)C1CCC(=O)N1S(=O)(=O)c1ccc(C)cc1 (stereo unspecified),-1.2,-1.3,-4.3,-2.3,0.5,-1.1,/,
CCOC(=O)c1nc(NNC(=O)c2ccc([N+](=O)[O-])cc2)sc1C,4.0,-2.8,-2.7,-2.7,78.3*,-4.6,67.4*,
Cc1cc(C(=O)COC(=O)c2cc(Cl)c(O)c(Cl)c2)c(C)n1C,/,/,/,-11.8,1.6,/,/,
NC1=NC[C@H](Cc2ccccc2)N1CCCCC1CCCCC1,2.6,0.3,/,-2.8,82.1*,-17.3,48.1*,
Cc1c(Cl)cccc1NC(=S)N1CCN(C(=O)c2ccco2)CC1,6.6,-2.7,1.5,-6.1,-0.5,-5.3,/,
CC(/C=N\NC(=O)Cn1c(C)nc2ccccc21)=C\c1ccccc1,5.2,6.7,4.3,4.1,54.0*,23.8,64.9*,
Cc1ccc2c(c1)c1c(n2CC(O)CN2CCC(C)CC2)CCCC1 (stereo unspecified),-9.9,7.3,1.6,-12.8,1.0,30.2,/,
Cc1cc(OCC(=O)Nc2ccncc2)ccc1Cl,-10.9,-1.0,-1.4,-2.2,98.2*,-0.8,88.2*,
COc1ccc(Cc2nnc(Nc3ccc(Cl)cc3)[nH]c2=O)cc1,-8.7,-8.5,2.2,-7.6,84.2*,-0.1,67.3*,
O=C(NCCCl)NNc1c(Cl)cc(Cl)cc1Cl,0.4,/,0.7,2.0,-1.2,/,/,
CCN(C(=S)Nc1ccc(Oc2ccccc2)cc1)c1ccccc1,-9.1,-5.4,3.1,-7.4,91.0*,-15.6,97.5*,
CCN(CC)C(=O)Cn1c(=O)c2ccccc2n2c(=S)sc(-c3cccc(C)c3)c12,19.3,9.0,4.1,-0.9,0.5,10.6,/,
COC(=O)c1ccc(-n2c(CCC(=O)O)ccc2-c2ccccc2)cc1,-4.4,-1.7,-0.7,-1.4,0.5,12.5,/,
CCc1ccc(NC(=O)Nc2ccc3c(c2)N(C)C(=O)CS3)cc1,17.1,-3.2,-0.8,-4.7,56.1*,2.1,70.3*,
COc1ccc(CCNC(=O)Cn2nnc(C(=O)Nc3cc(C)ccc3C)c2N)cc1OC,-0.9,-3.5,-4.3,1.9,0.0,-6.9,/,
N#Cc1c(N)nc(Sc2ccc(Cl)cc2)c(C#N)c1-c1ccccc1Cl,9.3,39.7,2.7,-3.2,75.9*,49.7,55.7*,
Cn1ccc(NC(=O)c2ccc([N+](=O)[O-])cc2)n1,/,/,/,3.5,-0.9,/,/,
Cn1c(NC(=O)/C=C/c2ccccc2)cc(=O)n(C)c1=O,-2.3,14.8,-3.2,-18.6,-0.2,28.9,/,
